This is part of a sample that, as a whole, favours compounds with a hit. Of some 83,000 tested, about 20% had one in any assay.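 Step 1: grow cells in 96-well plates. Step 2: add test compound at a single concentration. Step 3: incubate 48 h. Step 4: record percent growth.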 Values without a mark were called inactive. Activity calls are given as the source filed them. How the source made its calls: active means growth percent below 10; inactive means the rest.

For eight compounds, growth results are on record in PubChem BioAssay (NCI).

Common to all, as to experiment: NCI-60 one-dose screen, 48 h (100 = growth as untreated, 0 = no growth, -100 = all killed)
One test concerns SK-MEL-2 melanoma. As to conditions: 10 µM unless noted.
The next test deals with EKVX NSCLC. The conditions noted are these: 10 µM unless noted.
A further test deals with SN12C renal. The conditions noted are these: 10 µM unless noted.
For the next test, the system named is UO-31 renal. As to conditions: 10 µM unless noted.
Another test relates to TK-10 renal. As to conditions: 10 µM unless noted.
The next test has as its system ACHN renal. As to conditions: 10 µM unless noted.
The test system of the next test is CAKI-1 renal. As to conditions: 10 µM unless noted.
The test system of another test is HL-60(TB) leukemia. The conditions noted are these: 10 µM unless noted.
In another test the test system is CCRF-CEM leukemia. As to conditions: 10 µM unless noted.
For another test, the system named is MOLT-4 leukemia. The conditions noted are these: 10 µM unless noted.
The test system of the next test is SR leukemia. The conditions noted are these: 10 µM unless noted.
The test system of a further test is RPMI-8226 leukemia. The conditions noted are these: 10 µM unless noted.
A further test has as its system OVCAR-8 ovarian. The conditions noted are these: 10 µM unless noted.
The next test has as its system OVCAR-5 ovarian. As to conditions: 10 µM unless noted.
The test system of the next test is OVCAR-4 ovarian. As to conditions: 10 µM unless noted.
Another test has as its system SK-OV-3 ovarian. The conditions noted are these: 10 µM unless noted.
The next test deals with IGROV1 ovarian. The conditions noted are these: 10 µM unless noted.
The next test concerns OVCAR-3 ovarian. As to conditions: 10 µM unless noted.
For a further test, the system named is HS 578T breast. As to conditions: 10 µM unless noted.
The subject of the next test is A498 renal. The conditions noted are these: 10 µM.

Regarding `C[C@@]12CC=C3c4nc(Nc5cccc(O)c5)sc4CC[C@]3(C)[C@H]1CC[C@]1(C)C(=O)CC[C@@H]21`, the growth is 29.1% in the test with SK-MEL-2 melanoma; 71.4% in the test on EKVX NSCLC; 46.5% in the test on SN12C renal; 22.2% in the test with UO-31 renal; 10.2% in the test with TK-10 renal; 5.12% (active) in the test on ACHN renal. The growth was 37.1% with CAKI-1 renal; 46% in the test on HL-60(TB) leukemia; 13% in the test on CCRF-CEM leukemia; 5.52% (active) in the test with MOLT-4 leukemia; 3.61% (active) in the test on SR leukemia; -13.6% (active) in the test on RPMI-8226 leukemia. Besides, the growth is 17.9% with OVCAR-8 ovarian; 110% in the test with OVCAR-5 ovarian; 52.1% with OVCAR-4 ovarian; 37.3% in the test with SK-OV-3 ovarian; -12.1% (active) in the test on IGROV1 ovarian; -3.79% (active) in the test on OVCAR-3 ovarian.
As for `CCOC(=O)[C@@H](C)C[C@H](Cc1ccccc1)NC(=O)c1csc([C@@H](C[C@H](C(C)C)N(C)C(=O)[C@@H](NC(=O)[C@H]2CCCCN2C)C(C)(C)CC)OC(C)=O)n1`, the growth was 2.19% (active) with SK-MEL-2 melanoma; 37.4% with EKVX NSCLC; 9.13% (active) with SN12C renal; 7.43% (active) in the test on UO-31 renal; 29.3% with TK-10 renal; 2.48% (active) in the test on ACHN renal. Also, the growth in the test with CAKI-1 renal was 19.8%; in the test on HL-60(TB) leukemia, -33.4% (active); with CCRF-CEM leukemia, 3.47% (active); in the test on MOLT-4 leukemia, 13.5%; with SR leukemia, -4.98% (active); with RPMI-8226 leukemia, -1.78% (active). The growth is 10.6% in the test on OVCAR-8 ovarian; 28% in the test on OVCAR-5 ovarian; 30.4% with OVCAR-4 ovarian; 26.9% in the test on SK-OV-3 ovarian; 14.5% with IGROV1 ovarian; 2.01% (active) in the test on OVCAR-3 ovarian. In the test with HS 578T breast, the growth is -9.16% (active).
Take `O=[N+]([O-])CC(c1ccccc1Cl)c1c(-c2ccccc2)[nH]c2ccccc12` (stereo not given): the growth with SK-MEL-2 melanoma was 27.2%; in the test with EKVX NSCLC it was 40.6%; in the test with SN12C renal, 53.4%; in the test with UO-31 renal, 45.1%; in the test on TK-10 renal, 61.6%; with ACHN renal, 39.7%. For the same compound, the growth in the test with CAKI-1 renal was 24.4%; in the test with HL-60(TB) leukemia, 6.94% (active); in the test with CCRF-CEM leukemia, 23.6%; in the test on MOLT-4 leukemia it was 30.3%; in the test on SR leukemia it was 18.9%; in the test on RPMI-8226 leukemia, 45.2%. In addition, the growth was 40.4% in the test with OVCAR-8 ovarian; 69.1% in the test on OVCAR-5 ovarian; 66.4% in the test with OVCAR-4 ovarian; 44.1% with SK-OV-3 ovarian; 33.8% in the test on IGROV1 ovarian; 9.26% (active) in the test on OVCAR-3 ovarian. Moreover, the growth in the test on HS 578T breast was 41.2%.
Consider `N#CC1C(C#N)C2CCC1C1C2N1c1ccccc1` (stereo not given), for which the growth in the test with SK-MEL-2 melanoma was 106%; in the test on EKVX NSCLC, 97.5%; in the test on SN12C renal, 99.5%; in the test with UO-31 renal, 72.3%; with TK-10 renal it was 106%; in the test on ACHN renal, 97.4%. The growth in the test with CAKI-1 renal is 98.9%; in the test with HL-60(TB) leukemia, 91.7%; in the test on CCRF-CEM leukemia, 82.9%; in the test on MOLT-4 leukemia, 91.2%; in the test on SR leukemia, 91.5%; in the test on RPMI-8226 leukemia, 95.8%. In addition, the growth is 114% in the test on OVCAR-8 ovarian; 92.4% in the test with OVCAR-5 ovarian; 106% with OVCAR-4 ovarian; 100% with SK-OV-3 ovarian; 85.1% in the test with IGROV1 ovarian; 107% with OVCAR-3 ovarian. Also, the growth in the test with HS 578T breast is 112%.
Consider `O=C(Nc1ccc(O)cc1)C(Cl)(Cl)Cl`, for which the growth was 99.4% with SK-MEL-2 melanoma; 98.6% in the test with EKVX NSCLC; 95.4% in the test on SN12C renal; 93.4% in the test on UO-31 renal; 106% with TK-10 renal; 104% with ACHN renal. The growth with CAKI-1 renal was 89.9%; with HL-60(TB) leukemia, 98.5%; in the test with CCRF-CEM leukemia it was 106%; in the test with MOLT-4 leukemia, 104%; with SR leukemia it was 96.6%; in the test with RPMI-8226 leukemia, 112%. Besides, the growth in the test on OVCAR-8 ovarian was 97.1%; in the test with OVCAR-5 ovarian, 102%; in the test on OVCAR-4 ovarian, 105%; with SK-OV-3 ovarian it was 98.2%; with IGROV1 ovarian, 100%; in the test with OVCAR-3 ovarian, 124%. Also, the growth in the test with HS 578T breast was 112%.
In the case of `C[C@]12CCc3sc(-c4cccc(F)c4)nc3C1=CC[C@@H]1[C@@H]2CC[C@]2(C)C(=O)CC[C@@H]12`, the growth in the test with SK-MEL-2 melanoma was 32.1%; in the test with EKVX NSCLC, 68.3%; in the test on SN12C renal it was 42.9%; in the test with UO-31 renal it was 1.08% (active); in the test with TK-10 renal it was 24%; with ACHN renal, 11.9%. Further, the growth is 36.9% in the test on CAKI-1 renal; 34.2% in the test on HL-60(TB) leukemia; 15.8% in the test with CCRF-CEM leukemia; 5.82% (active) in the test with MOLT-4 leukemia; 5.11% (active) in the test on SR leukemia; -2.88% (active) with RPMI-8226 leukemia. The growth was 28.5% in the test with OVCAR-8 ovarian; 87.2% in the test on OVCAR-5 ovarian; 65.1% with OVCAR-4 ovarian; 17.9% in the test on SK-OV-3 ovarian; 0.597% (active) in the test on IGROV1 ovarian; 7.89% (active) in the test on OVCAR-3 ovarian.
Consider `C[C@]12CC[C@H]3[C@@H](C[C@@H]4SC(Nc5ccccc5)=N[C@@]45CC(O)CC[C@]35C)[C@@H]1CCC2O` (stereo not given in full), for which the growth in the test with SK-MEL-2 melanoma is 51.7%; with EKVX NSCLC, 73.2%; in the test on SN12C renal, 10.1%; with UO-31 renal, 26.1%; in the test on TK-10 renal it was 65%; with ACHN renal, 36.8%. Further, the growth in the test with CAKI-1 renal was 49%; with HL-60(TB) leukemia it was 15.7%; with CCRF-CEM leukemia, 0.738% (active); with MOLT-4 leukemia it was 6.79% (active); in the test on SR leukemia, 8.06% (active); with RPMI-8226 leukemia it was -32.3% (active). Also, the growth was -8.95% (active) in the test on OVCAR-8 ovarian; 92.2% with OVCAR-5 ovarian; 64.1% in the test with OVCAR-4 ovarian; 89.6% with SK-OV-3 ovarian; 11.2% with IGROV1 ovarian; -31.6% (active) in the test on OVCAR-3 ovarian. Further, the growth in the test on HS 578T breast is 3.65% (active).
`COc1cc([C@@H]2c3cc4c(cc3[C@H](OC(C)=O)[C@H]3COC(=O)[C@H]23)OCO4)cc(OC)c1OC`: the growth in the test with SK-MEL-2 melanoma was 33.2%; with EKVX NSCLC, 38.3%; with SN12C renal, 31.9%; in the test on UO-31 renal, 43.7%; in the test on TK-10 renal it was 65.9%; in the test with ACHN renal, 28.7%. Also, the growth is -7.56% (active) with A498 renal; -24.8% (active) in the test on HL-60(TB) leukemia; 14.4% in the test on CCRF-CEM leukemia; 16.7% in the test with MOLT-4 leukemia; 9.46% (active) in the test on SR leukemia; 23.4% in the test on RPMI-8226 leukemia. In addition, the growth in the test with OVCAR-8 ovarian is 21.1%; in the test with OVCAR-5 ovarian it was 56.4%; with OVCAR-4 ovarian, 41.3%; in the test with SK-OV-3 ovarian it was 39.3%; with IGROV1 ovarian it was 21.2%; with OVCAR-3 ovarian, 1.52% (active). The growth in the test with HS 578T breast is 46.6%.
